# Test results as given in PubChem BioAssay (NCATS).
# Inconclusive results are not listed. Calls of active or inactive are those of the source. Unless noted, calls follow the shape of the dose curve; as a rule, active = well fitted curve in the direction sought with a large enough effect; inconclusive = small, poorly fitted or top-dose-only effect, or another doubt; inactive = no such curve, though single readings can be large; an effect the other way counts as inactive or inconclusive.
# Assays:
# [1] = qHTS Assay for Identifying Gametocytocidal Compounds (AID 743244); also: potency is read from the fitted curve at half-maximal effect; conditions: P. falciparum 3D7 stage III-V gametocytes, alamarBlue, 72 h; max response: stronger effect = lower value
# Summary of the method: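 Compounds are pinned into medium, gametocytes (stage III–V, 3D7, 20,000 cells/well) added, and plates held 72 h at 37 °C in 5% CO2. AlamarBlue follows for 24 h before fluorescence reading.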
# [2] = qHTS profiling for inhibitors of Plasmodium falciparum (3D7) proliferation (AID 743322);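 also: infected erythrocytes exposed to compound for 72 h before lysis; 100% = DMSO vehicle wells and 0% = 0.29 µM artemisinin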; conditions: P. falciparum 3D7 proliferation; at 28.7 µM (top of the series) unless noted
# Summary of the method: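 Parasite DNA was quantified by SYBR Green I fluorescence (ex 485, em 535 nm) after overnight lysis in saponin/Triton buffer at room temperature. Cultures at 0.3% parasitemia and 2.5% hematocrit were first exposed to compound for 72 h at 37 C; signals were normalised to artemisinin (0.29 uM) and vehicle wells.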
# [3] = qHTS profiling for inhibitors of Plasmodium falciparum (DD2) proliferation (AID 743323; call rule not given here); conditions: lower = more inhibition; at 28.7 µM (top of the series) unless noted
# Summary of the method: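 Parasite proliferation measured via DNA-dye fluorescence, as uninfected erythrocytes lack DNA. Cultures at 0.3% parasitemia and 2.5% hematocrit incubated 72 h with compound; signal scaled between vehicle and 0.29 uM artemisinin wells.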
# [4] = qHTS profiling for inhibitors of Plasmodium falciparum (HB3) proliferation (AID 743324); conditions: Plasmodium falciparum HB3 blood-stage proliferation; at 28.7 µM (top of the series) unless noted;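 also: 100% = DMSO vehicle wells and 0% = artemisinin-treated control wells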
# Summary of the method: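 SYBR Green fluorescence (485 ex/535 em) of lysed cultures, incubated overnight at room temperature in the dark, quantifies parasite DNA. Infected erythrocytes at 0.3% parasitemia and 2.5% hematocrit were exposed 72 h; values normalized to DMSO and 0.29 uM artemisinin controls.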
# [5] = qHTS assay for small molecule agonists of the antioxidant response element (ARE) signaling pathway measured by Nrf2-dependant transcriptional activity (AID 720636; active = well fitted curve in the direction sought with a large enough effect in the repeat runs; an effect the other way counts as inactive or inconclusive; also: % of control where 0% means no effect); conditions: ARE-luc HepG2, Nrf2 luciferase reporter, 16 h; series mostly up to 92.4 µM
# Summary of the method: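 Attachment 6 hr at 37 C, then compound versus DMSO vehicle for 16 hr in ARE-luc HepG2 cells (1% dialyzed FBS); luminescence recorded 30 min after ONE-Glo addition at room temperature.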
# [6] = molecular target: Alpha-galactosidase (Coffea arabica) (UniProt Q42656); experiment: Counterscreen for Glucocerebrosidase Inhibitors: qHTS Assay for Coffee Bean alpha-Galactosidase at pH 4.5 (AID 957); conditions: purified coffee bean alpha-galactosidase, fluorogenic substrate; series mostly up to 76.9 µM;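 also: plate controls were enzyme alone for no effect and no enzyme for full effect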
# Summary of the method: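 Fluorogenic read-out: 4-methylumbelliferone at Ex 365/Em 440 nm after NaOH/glycine stop (pH 10). Enzyme 2 nM, 4-MU-alpha-galactoside 80 uM, citrate buffer pH 4.5, 20 min RT; normalized to no-enzyme and enzyme controls.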
# [7] = molecular target: Alpha-galactosidase (Coffea arabica) (UniProt Q42656); experiment: Counterscreen for Glucocerebrosidase Inhibitors: qHTS Assay for Coffee Bean alpha-Galactosidase at pH 5.9 (AID 998); conditions: coffee bean alpha-galactosidase enzyme assay; series mostly up to 76.9 µM;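 also: plate controls were uninhibited enzyme for no effect and no-enzyme basal signal for full effect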
# Summary of the method: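 In 50 mM citric acid pH 5.9 with 0.005% Tween-20, coffee bean enzyme hydrolyses 80 uM 4-MU alpha-D-galactopyranoside over 20 min at RT. Activity is normalized to controls; AC50 comes from Hill-modelled concentration-response data.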
# [8] = Nrf2 qHTS screen for inhibitors: Validation (AID 493153; active = well fitted inhibition curve with a large enough effect in the main read-out, with a control signal flat, not every such curve was filed as active; also: potency is read from the fitted curve at half-maximal effect); conditions: A549 ARE-Fluc reporter, 18-24 h; Potency: luciferase luminescence; viability change: measured here: cytotoxicity max response
# Summary of the method: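 Concentration-response test in A549 ARE_Fluc reporter cells (5% FBS OPTI-MEM), compound exposure 18-24 h at 37°C, 5% CO2. Cell viability measured first by CellTiter-Fluor fluorescence; ARE-driven luciferase luminescence then measured as Nrf2 activity.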
# [9] = qHTS for Inhibitors of ATXN expression: Validation (AID 588378); conditions: cell-based ATXN2 expression reporter assay, luminescence; also: potency is read from the fitted curve at half-maximal effect; nearly all actives have a fitted effect of over 75% in size
# Summary of the method: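 Compounds were pinned onto attached HEK293 cells carrying an ATXN2-firefly luciferase construct and incubated 24 hrs at 37 degrees C. Each well then received a fluorescent viability reagent followed by luciferase substrate for end-point luminescence.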
# [10] = qHTS for Inhibitors of Plasmodium falciparum (DD2) proliferation (AID 504314);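 also: parasite DNA measured by SYBR Green fluorescence after red cell lysis; plate controls were DMSO vehicle for no effect and artemisinin wells for full effect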; conditions: P. falciparum Dd2 in erythrocytes, SYBR Green growth, 72 h; series mostly up to 6.11 µM
# Summary of the method: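 Normalization used 0.29 uM artemisinin as full inhibition and DMSO as baseline. Parasitized erythrocytes were exposed to compounds for 72 h (37C, 5% CO2), then lysed with saponin/Triton buffer containing SYBR Green I.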
# [11] = qHTS for Inhibitors of Plasmodium falciparum (GB4) proliferation (AID 504315);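 also: 0% = DMSO vehicle and -100% = 0.29 µM artemisinin control; nearly all actives have a fitted effect of over 50% in size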; conditions: P. falciparum GB4 in erythrocytes, SYBR Green DNA, 72 h; series mostly up to 6.7 µM
# Summary of the method: (§1)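 Parasite growth measured as SYBR Green DNA fluorescence (ex 485, em 535 nm) after overnight lysis following 72 h culture at 37 °C, 0.3% parasitemia, 2.5% hematocrit. Values normalized against DMSO and 0.29 uM artemisinin controls, with plate-stack correction.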
# [12] = qHTS for Inhibitors of Plasmodium falciparum (7G8) proliferation (AID 504316);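 also: 0% = DMSO vehicle and -100% = 0.29 µM artemisinin full kill; nearly all actives have a fitted effect of over 65% in size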; conditions: P. falciparum 7G8 in erythrocytes, SYBR Green DNA, 72 h; series mostly up to 6.7 µM
# Summary of the method: as §1
# [13] = qHTS for Inhibitors of Plasmodium falciparum (HB3) proliferation (AID 504318);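 also: 0% = DMSO vehicle and -100% = artemisinin control; nearly all actives have a fitted effect of over 60% in size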; conditions: P. falciparum HB3 in erythrocytes, SYBR Green DNA, 72 h; series mostly up to 7.21 µM
# Summary of the method: as §1
# [14] = qHTS for Inhibitors of Plasmodium falciparum (CP250) proliferation (AID 504320);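 also: plate controls were DMSO vehicle for no effect and 0.29 µM artemisinin control for full effect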; conditions: P. falciparum CP250 in erythrocytes, SYBR Green DNA, 72 h; series mostly up to 6.7 µM
# Summary of the method: as §1
# [15] = Confirmation and Secondary Assay for Modulators of Hemoglobin Beta Chain Splicing at IVS2 705 locus (AID 930); conditions: HeLa EGFP-705 splicing reporter, GFP fluorescence, 48 h; series mostly up to 46.1 µM;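 also: HeLa cells stably expressing the EGFP-705 splicing reporter; GFP fluorescence per well restored by corrected splicing of the IVS2-705 intron in EGFP; % of control where 0% means no effect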
# Summary of the method: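 HeLa IVS2-705 EGFP reporter cells, 500/well, compound 2 d at 37C; correct splicing yields fluorescent EGFP. Control: 500 nM antisense PNA. Read-out: total peak GFP intensity.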
# [16] = molecular target: Estrogen receptor (Homo sapiens) (UniProt P03372); experiment: qHTS assay for small molecule antagonists of estrogen receptor alpha signaling (AID 588513; active = well fitted curve in the direction sought with a large enough effect in the signal ratio, with a control signal flat, not every such curve was filed as active; the % refers to the signal ratio; also: potency is read from the fitted curve at half-maximal effect); conditions: ER-alpha-UAS-bla HEK293, beta-lactamase ratio, antagonist mode; series mostly up to 76.9 µM
# Summary of the method: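 Fluorescence from CCF4 substrate after 2 h at room temperature gave reporter activity; cells had been exposed to compound and 0.5nM 17-beta-estradiol for 18 h at 37 C. Hill-equation fitting yielded IC50 and maximal response.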
# [17] = molecular target: Androgen receptor (Homo sapiens) (UniProt P10275); experiment: qHTS assay for small molecule antagonists of androgen receptor signaling (AID 588516; active = well fitted curve in the direction sought with a large enough effect in the signal ratio, with a control signal flat, not every such curve was filed as active; the % refers to the signal ratio; also: potency is read from the fitted curve at half-maximal effect); conditions: AR-UAS-bla HEK293, beta-lactamase ratio, antagonist mode, 16 h; series mostly up to 76.8 µM
# Summary of the method: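 Cells were plated and incubated 5 h, compounds added in titration, then R1881 (10 nM final) as agonist. After 16 h at 37 C, CCF4 substrate was loaded for 2 h at room temperature and fluorescence measured.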
# [18] = qHTS assay for small molecule agonists of retinoid X receptor alpha signaling (AID 588544; calls by dose curve; also: potency is read from the fitted curve at half-maximal effect); conditions: HEK293T RXRa-UAS-bla, beta-lactamase reporter, 18 h; 530 nm emission
# [19] = molecular target: Retinoic acid receptor RXR-alpha (Homo sapiens) (UniProt P19793); experiment: as above; conditions: HEK293T RXRa-UAS-bla, beta-lactamase reporter, 18 h; series mostly up to 76.7 µM
# [20] = qHTS assay for small molecule activators of the p53 signaling pathway (AID 651743; active = well fitted activation curve with a large enough effect in the signal ratio, not every such curve was filed as active; the % refers to the signal ratio; also: % of control where 0% means no effect); conditions: HCT-116 p53RE-bla, beta-lactamase FRET ratio, 16 h; activation: stronger effect = higher value
# Summary of the method: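 Here HCT-116 cells with an integrated p53-responsive beta-lactamase gene were incubated with compounds (16 hours, 37 C) after a 5-hour plating period; beta-lactamase activity was detected as fluorescence intensity via B/G FRET substrate.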
# Estrogen receptor (Homo sapiens), sequence (P03372 whole entry, looked up): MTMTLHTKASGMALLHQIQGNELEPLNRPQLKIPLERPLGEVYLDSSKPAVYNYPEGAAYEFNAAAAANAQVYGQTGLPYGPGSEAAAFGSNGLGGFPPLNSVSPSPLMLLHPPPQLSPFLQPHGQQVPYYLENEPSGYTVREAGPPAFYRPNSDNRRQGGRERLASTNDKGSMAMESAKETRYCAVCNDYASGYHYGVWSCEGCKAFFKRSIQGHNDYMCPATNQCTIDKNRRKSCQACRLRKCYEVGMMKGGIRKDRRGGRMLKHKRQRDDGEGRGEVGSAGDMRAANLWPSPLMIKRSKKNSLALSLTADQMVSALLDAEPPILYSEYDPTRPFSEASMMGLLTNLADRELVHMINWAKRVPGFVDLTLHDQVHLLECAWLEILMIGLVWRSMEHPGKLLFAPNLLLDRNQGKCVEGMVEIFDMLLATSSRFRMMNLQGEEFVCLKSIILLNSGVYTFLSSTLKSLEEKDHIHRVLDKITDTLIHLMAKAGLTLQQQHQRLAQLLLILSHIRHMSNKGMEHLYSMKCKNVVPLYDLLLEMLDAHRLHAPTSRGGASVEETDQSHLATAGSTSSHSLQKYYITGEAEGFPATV
# Alpha-galactosidase (Coffea arabica), sequence (Q42656 whole entry, looked up): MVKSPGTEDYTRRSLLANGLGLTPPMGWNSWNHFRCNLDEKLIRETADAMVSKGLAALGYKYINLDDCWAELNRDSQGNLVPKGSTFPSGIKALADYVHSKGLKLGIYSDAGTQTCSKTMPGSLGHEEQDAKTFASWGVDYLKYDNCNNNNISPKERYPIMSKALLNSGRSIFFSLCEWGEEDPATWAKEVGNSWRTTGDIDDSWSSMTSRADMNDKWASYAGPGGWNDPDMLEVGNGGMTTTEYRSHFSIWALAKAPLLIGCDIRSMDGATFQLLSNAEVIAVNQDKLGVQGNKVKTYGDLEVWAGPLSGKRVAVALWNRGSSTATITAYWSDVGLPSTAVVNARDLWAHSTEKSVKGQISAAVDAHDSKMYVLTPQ
# Androgen receptor (Homo sapiens), sequence (P10275 whole entry, looked up): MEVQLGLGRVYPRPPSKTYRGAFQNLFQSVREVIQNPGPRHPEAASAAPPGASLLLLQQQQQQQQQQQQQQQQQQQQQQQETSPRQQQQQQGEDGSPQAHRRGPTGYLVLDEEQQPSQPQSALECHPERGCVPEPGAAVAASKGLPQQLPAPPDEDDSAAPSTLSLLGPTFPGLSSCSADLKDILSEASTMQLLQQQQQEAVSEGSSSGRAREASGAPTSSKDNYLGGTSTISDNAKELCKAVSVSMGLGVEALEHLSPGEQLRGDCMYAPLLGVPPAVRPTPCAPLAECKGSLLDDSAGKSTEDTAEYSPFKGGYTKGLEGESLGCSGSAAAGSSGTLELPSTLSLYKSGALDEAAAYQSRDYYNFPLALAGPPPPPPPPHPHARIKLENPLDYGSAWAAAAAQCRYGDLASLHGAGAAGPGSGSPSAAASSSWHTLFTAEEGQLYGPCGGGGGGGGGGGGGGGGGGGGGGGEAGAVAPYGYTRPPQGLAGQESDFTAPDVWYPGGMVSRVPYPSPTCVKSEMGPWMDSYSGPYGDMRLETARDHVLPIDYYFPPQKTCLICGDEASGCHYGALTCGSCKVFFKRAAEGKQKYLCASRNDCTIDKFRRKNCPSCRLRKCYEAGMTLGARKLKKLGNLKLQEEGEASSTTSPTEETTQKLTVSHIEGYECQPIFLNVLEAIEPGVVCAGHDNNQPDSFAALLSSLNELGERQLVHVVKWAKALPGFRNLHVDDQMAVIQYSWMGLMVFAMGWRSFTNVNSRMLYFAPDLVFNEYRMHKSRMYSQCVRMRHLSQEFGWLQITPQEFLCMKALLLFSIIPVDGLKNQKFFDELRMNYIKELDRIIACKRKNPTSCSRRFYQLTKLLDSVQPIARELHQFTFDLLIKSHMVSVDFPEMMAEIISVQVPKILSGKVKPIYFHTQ
# Retinoic acid receptor RXR-alpha (Homo sapiens), sequence (P19793 whole entry, looked up): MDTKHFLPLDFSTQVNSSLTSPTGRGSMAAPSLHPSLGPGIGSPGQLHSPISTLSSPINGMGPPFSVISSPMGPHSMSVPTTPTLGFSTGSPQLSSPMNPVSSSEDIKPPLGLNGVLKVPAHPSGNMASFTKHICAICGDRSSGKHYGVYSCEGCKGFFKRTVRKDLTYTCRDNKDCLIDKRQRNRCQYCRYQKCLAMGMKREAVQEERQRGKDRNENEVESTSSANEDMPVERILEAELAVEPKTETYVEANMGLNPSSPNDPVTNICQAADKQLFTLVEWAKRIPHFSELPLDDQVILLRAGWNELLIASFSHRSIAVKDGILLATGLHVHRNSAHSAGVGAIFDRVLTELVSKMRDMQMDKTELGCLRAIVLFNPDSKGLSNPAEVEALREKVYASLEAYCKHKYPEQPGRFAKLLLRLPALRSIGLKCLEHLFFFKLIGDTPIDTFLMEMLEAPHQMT
compound,measurement,setting,value
C[C@@H]1CC[C@H]2[C@@H](C)C(=O)O[C@@H]3OC4(C)CC[C@@H]1C32OO4 (stereo partly drawn),Potency,[1],0.136 µM (active)
same,remaining parasite growth % (stronger effect = lower value),[2],-0.139% [at 57.5 µM]
same,"activity, percent of control",[3],0.0598% [at 57.5 µM]
same,"remaining proliferation (% of control), lower = more inhibition",[4],0.0815% [at 57.5 µM]
CC(C)=CC1C(C(=O)OCc2coc(Cc3ccccc3)c2)C1(C)C (stereo not drawn),Potency,[5],inactive
CC[C@@H](CO)Nc1nc(NCc2ccccc2)c2ncn(C(C)C)c2n1,outcome,[6],inactive
same,outcome,[7],inactive
same,Potency,[8],18.4 µM (active)
same,viability change,[8],-22.6%
same,Potency,[9],31.6 µM (active)
CCC1CN2CCC1CC2[C@@H](Oc1cc2ccccc2c2ccccc12)c1ccnc2ccc(O)cc12 (stereo partly drawn),outcome,[10],inactive
same,outcome,[11],inactive
same,outcome,[12],inactive
same,outcome,[13],inactive
same,outcome,[14],inactive
CC(C)N(C(=O)CCl)c1ccccc1,outcome,[15],inactive
same,Potency,[16],15.8 µM [inhibitor] (active)
same,Potency,[17],39.8 µM (active)
O=C(NC(=O)c1c(F)cccc1F)Nc1ccc(Cl)cc1,Potency,[16],inactive
same,max response,[18],-17.2%
same,Potency,[19],15.8 µM (active)
CSc1nc(NC(C)C)nc(NC(C)C)n1,activation,[20],-3.76% (inactive)
CCCCN(CC)c1c([N+](=O)[O-])cc(C(F)(F)F)cc1[N+](=O)[O-],activation,[20],-2.46% (inactive)
